The sample as a whole holds a higher share of hits than the screen did.
PD-1 reverse act = activators reversing PD-1 mediated T-cell inhibition, primary screen, luminescence, primary human CD4 T cells, PD-L1 beads. AID 2316, 2010. activation, % (concentration not given with the values). 29,000 tested, under 10 active. CellTiter-Glo 96 h; call rule not given here;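 note: 0% = median vehicle wells and 100% = positive control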
NOMO-1 viab = NOMO-1 AML cell viability reduction, primary screen, STK33 inhibitor project, CellTiter-Glo luminescence; NOMO-1 AML viability, 72 h; inhibition, % (concentration not given with the values); AID 2330, 2010; actives 7.5% (n = 37,000); in the data active = inhibition above about 80%; inconclusive = no clear call, values can overlap the other calls
STK33 inh = STK33 kinase inhibitors, primary screen, biochemical, luminescence, ADP-Glo, MBP substrate | actives 0.44% (n = 27,000) | Serine/threonine-protein kinase 33 (Homo sapiens), Q9BYT3 | inhibition, % at 12.5 µM | AID 2322, 2010; in the data active = inhibition above about 20%; inconclusive = no clear call, values can overlap the other calls
Target sequence (Q9BYT3 whole entry, looked up): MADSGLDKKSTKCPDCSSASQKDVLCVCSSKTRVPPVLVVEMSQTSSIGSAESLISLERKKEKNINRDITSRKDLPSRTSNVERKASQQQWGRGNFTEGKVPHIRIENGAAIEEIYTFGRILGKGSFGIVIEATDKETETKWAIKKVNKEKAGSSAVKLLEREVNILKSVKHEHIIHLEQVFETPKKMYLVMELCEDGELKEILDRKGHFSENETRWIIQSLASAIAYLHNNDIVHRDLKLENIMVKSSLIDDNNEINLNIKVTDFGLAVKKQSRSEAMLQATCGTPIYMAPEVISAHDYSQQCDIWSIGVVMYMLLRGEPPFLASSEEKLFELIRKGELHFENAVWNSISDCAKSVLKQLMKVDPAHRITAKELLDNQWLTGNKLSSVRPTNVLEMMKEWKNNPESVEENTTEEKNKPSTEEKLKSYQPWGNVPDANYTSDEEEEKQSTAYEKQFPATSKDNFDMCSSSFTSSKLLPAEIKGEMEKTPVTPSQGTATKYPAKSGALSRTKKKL
* hit, by the source's call; ? = inconclusive; nt = not tested or not shown.

SMILES	PD-1 reverse act	NOMO-1 viab	STK33 inh
Cc1nc(SCC(=O)Nc2ccc(Oc3ccccc3)cc2)n[nH]1	2	24	-1
Cc1ccc(S(=O)(=O)Nc2cccc3c2O[C@@H](CN(C)C(=O)Nc2ccc(C(F)(F)F)cc2)[C@@H](C)CN([C@H](C)CO)C3=O)cc1	nt	34	nt
O=C(COc1cccc2ccccc12)Nc1ccccc1C(=O)O	2	-8	-2
O=c1[nH]c(=O)n(C2C[C@H](O)[C@@H](CO)O2)cc1C(F)(F)F (stereo partly specified)	nt	108*	-1
Cc1ccc(-n2c(SCC(=O)Nc3ccccc3-c3ccccc3)nc3ccccc3c2=O)cc1	-1	44	3
CC(C)=C1C[C@@]2(CO)C(=CC1=O)CC[C@@H](O)[C@@H]2C	0	5	-1
C[C@H]1CN([C@@H](C)CO)C(=O)c2cccc(NC(=O)c3nc4ccccc4s3)c2O[C@H]1CN(C)CC1CCCCC1	-2	50	nt
O=C(CC1(O)C(=O)N(Cc2cccc3ccccc23)c2ccccc21)c1ccccc1[N+](=O)[O-] (stereo unspecified)	-4	114*	3
COc1ccc(NC(=O)Nc2cccc3c2O[C@@H](CN(C)Cc2ccc(Cl)c(Cl)c2)[C@H](C)CN([C@@H](C)CO)C3=O)cc1	-6	111*	nt
Cc1ccc(S(=O)(=O)N(C)C[C@@H]2Oc3ccc(NC(=O)Nc4ccc(C(F)(F)F)cc4)cc3C(=O)N([C@H](C)CO)C[C@@H]2C)cc1	-2	115*	0
CC(C)NS(=O)(=O)c1ccc(OCC(=O)O)cc1	2	-5	-5
C[C@H]1CN([C@@H](C)CO)C(=O)c2cc(NC(=O)Cc3ccccc3)ccc2O[C@H]1CN(C)Cc1ccccc1	2	24	-1
O=C(CCN1CCCCC1)Nc1ccc(Cl)cc1	0	-16	nt
C[C@H]1CN([C@@H](C)CO)C(=O)Cc2cc(NS(=O)(=O)c3ccc(F)cc3)ccc2O[C@H]1CN(C)Cc1ccc(Oc2ccccc2)cc1	0	122*	7
COc1ccc(NC(=O)Nc2cccc3c2O[C@H](CN(C)Cc2ccc(C(=O)Nc4ccccc4N)cc2)[C@@H](C)CN([C@@H](C)CO)C3=O)cc1	-4	128*	nt
O=C(O)CSc1n[nH]c(-c2cccs2)n1	4	13	3
C=CC(C)(O)CC(/C=C(\C)CC(/C=C(\C)CCC=C(C)C)OC(C)=O)OC(C)=O (stereo unspecified)	-1	98*	-8
C[C@H](CO)N1C[C@H](C)[C@@H](CN(C)Cc2ccc(Oc3ccccc3)cc2)Oc2c(NC(=O)C3CCCCC3)cccc2C1=O	-3	88*	nt
O=C1N(c2cccc(Cl)c2)C(=Nc2cccc(Cl)c2)SC12CC2	-2	114*	nt
Cc1ccc2nc(-c3ccc(NC(=O)CN4CCN(C(=O)C5CCCO5)CC4)cc3)sc2c1 (stereo unspecified)	-1	30	13
O=C(CNS(=O)(=O)c1ccccc1)Nc1cccc(Cl)c1Cl	nt	1	0
COc1ccccc1CC(=O)Nc1ccc(-c2noc(-c3cc(OC)c(OC)c(OC)c3)n2)cc1	nt	36	-1
O=C1O[C@@H](c2ccccc2)[C@@H](c2ccccc2)N2[C@@H](c3ccc(OCCO)cc3)[C@]3(C(=O)Nc4ccc(C#CC5=CCCCC5)cc43)[C@@H](C(=O)N3CCCCCCC3)[C@H]12	nt	nt	21*
C[C@H]1CN([C@@H](C)CO)C(=O)Cc2cc(NC(=O)Nc3ccccc3)ccc2O[C@@H]1CN(C)CC1CC1	0	-1	1
COc1ccc(NC(=O)CSc2n[nH]c(-c3ccc(Cl)cc3Cl)n2)cc1	2	38	-3
SMILES	PD-1 reverse act	NOMO-1 viab	STK33 inh
Cc1ccc(N(Cc2ccco2)C(=O)c2cccc(S(=O)(=O)N3CCOCC3)c2)cc1	-1	-17	0
C[C@H](CO)N1C[C@H](C)[C@H](CN(C)S(=O)(=O)c2ccc(Cl)cc2)Oc2c(NC(=O)Nc3ccc4c(c3)OCO4)cccc2C1=O	0	3	nt
O=C(CC1(O)C(=O)N(CCc2ccccc2)c2ccc(Cl)cc21)c1ccco1 (stereo unspecified)	nt	38	2
CN(C)Cc1ccc(C(=O)Oc2ccc(C(C)(C)C)cc2)cc1	-2	115*	nt
CCOC(=O)c1c(NC(=O)c2ccc(C)c(S(=O)(=O)N3CCOCC3)c2)sc(C)c1C	-4	68	-5
Nc1nonc1-c1ccccc1	0	15	nt
COc1ccc(NC(=O)Nc2cccc3c2O[C@H](CN(C)Cc2ccc(C(=O)Nc4ccccc4N)cc2)[C@H](C)CN([C@@H](C)CO)C3=O)cc1	0	127*	nt
COc1cc(C(=O)NC(C)C(=O)O)cc(OC)c1OC (stereo unspecified)	nt	26	0
COc1cc(N)c(Cl)cc1C(=O)N[C@H]1CCN(CCCOc2ccc(F)cc2)C[C@H]1OC	nt	12	-1
COc1cc(O)c2c(=O)c(OC)c(-c3ccc(OC)c(OC)c3)oc2c1	0	31	-4
CC(=O)Nc1ccccc1NC(=O)COc1cc(Cl)c(Cl)cc1Cl	1	34	2
CCc1ccc(C2C(C#N)=C(C)NC3=C2C(=O)CC(C)(C)C3)cc1 (stereo unspecified)	-1	86*	nt
O=C(CSc1ccccn1)Nc1ccc(Cl)cc1	-1	-4	-1
Cc1c(Br)c(C(F)(F)F)nn1CC(=O)Nc1cc(Oc2cccnc2)cc([N+](=O)[O-])c1	nt	59	0
C[C@H](CO)N1C[C@H](C)[C@@H](CN(C)C(=O)Nc2cccc3ccccc23)Oc2c(NC(=O)Nc3ccc(C(F)(F)F)cc3)cccc2C1=O	-4	117*	nt
CCn1c(SCC(=O)Nc2ccc3c(c2)OCCO3)nnc1-c1cccc(Cl)c1	1	15	-1
CC(=O)O[C@H]1[C@H](Oc2cc(O)cc(O)c2C(=O)c2cccc(O)c2)O[C@H](CO)[C@@H](OC(=O)c2ccccc2)[C@@H]1O	-1	0	0
COc1ccccc1/C=C(\C#N)c1ccc(C)cc1	-1	17	nt
COc1ccc(CN(C)C[C@@H]2Oc3ccc(NC(=O)Nc4ccccc4)cc3CC(=O)N([C@@H](C)CO)C[C@@H]2C)cc1	-1	51	0
CC(=O)Nc1ccc(C(=O)CSc2cc(C)c3ccccc3n2)cc1	nt	14	-4
C[C@H]1CN([C@@H](C)CO)C(=O)c2cccc(NC(=O)Nc3ccc(F)cc3)c2O[C@H]1CN(C)Cc1ccc2c(c1)OCO2	0	30	nt
O=C1Cc2c([nH]c3ccc(Br)cc23)-c2ccccc2N1	5	89*	3
C[C@H](CO)N1C[C@H](C)[C@H](CN(C)C(=O)Nc2ccc(F)cc2)Oc2ccc(NC(=O)Nc3ccc(C(F)(F)F)cc3)cc2C1=O	-3	112*	nt
C[C@H]1CN([C@@H](C)CO)C(=O)c2cccc(NC(=O)c3nc4ccccc4s3)c2O[C@@H]1CN(C)C(=O)Nc1ccc(C(F)(F)F)cc1	nt	33	nt
C[C@@H]1CN([C@@H](C)CO)C(=O)c2cccc(NC(=O)C3CCCCC3)c2O[C@@H]1CN(C)Cc1ccc(Cl)c(Cl)c1	-4	96*	nt
